# Assay results from PubChem BioAssay (Tox21).
# Inconclusive results are not listed. A call without a number means that no potency is given here. Active and inactive are the calls of the source. Calls come from the whole dose curve.
# Assay: qHTS assay for small molecules that induce genotoxicity in human embryonic kidney cells expressing luciferase-tagged ATAD5 - cell viability (AID 651634); note: nearly all actives have a fitted effect of over 25% in size
# Conditions: HEK293T ATAD5-luc cells viability, CellTiter-Fluor, 15.5 h; series mostly up to 83.3 µM
# Excerpt: National Center for Advancing Translational Sciences [NCATS]
# NIH Chemical Genomics Center [NCGC]
# U.S. Environmental Protection Agency [EPA]
# National Institutes of Environmental Health Sciences [NIEHS]
# National Toxicology Program [NTP]
# U.S. Food and Drug Administration [FDA]
# Enhanced Level of Genome Instability Gene 1 (ELG1; human ATAD5) protein levels increase in response to various types of DNA damage. Using a luciferase reporter-gene tagged with ElG1, a cell-based assay [developed by Kyungjae Myung, NHGRI, NIH] was used to measure the induction of ATAD5 in human embryonic kidney cells (HEK293T). So, increase in luciferase activity can be used to identify the compounds that cause genetic stress. In addition to genotoxicity, these cells were also used to test for cytotoxicity by measuring the protease activity within live cells.
# Tox21 Assay Protocol Summary:
# For cytotoxicity screening, 2,000 cells in 5 uL/well were dispensed into white, solid-bottom 1536-well plates using a Multidrop Combi (Thermo Scientific) dispenser. Following transfer of 23 nL compound or DMSO vehicle by a pin tool, the plates were incubated 15.5 hr at 37C and 5% CO2. 1 ul CellTiter-Fluor reagent (Promega, Madison, WI) was then added to each plate and following 30 min incubation at 37C, fluorescence intensity was quantified on a ViewLux CCD-based plate reader.
# Potency is the fitted concentration of half-maximal effect.
row,SMILES,Potency
1,Cc1ccc([N+](=O)[O-])c(C)c1,inactive
2,COC(=O)CC(=O)OC,inactive
3,CCCCCCCCCCC(CO)CCCCCCCC (stereo not given),inactive
4,CC(=O)Oc1ccc(C(c2ccc(OC(C)=O)cc2)c2ccccn2)cc1,inactive
5,CC1(C)C(C=C(Cl)Cl)C1C(=O)OCc1cccc(Oc2ccccc2)c1 (stereo not given),inactive
6,OCCNCCO,inactive
7,CCCCCC1C(=O)CCC1CC(=O)OC (stereo not given),inactive
8,Clc1ccc(Sc2cc(Cl)c(Cl)cc2Cl)cc1,inactive
9,CCOC(=O)C(C)Oc1ccc(Oc2cnc3cc(Cl)ccc3n2)cc1 (stereo not given),inactive
10,CC(C)[C@@H]1CC[C@@H](C)CC1=O,inactive
11,CC(=O)Nc1ccc2c(c1)Cc1cc(NC(C)=O)ccc1-2,inactive
12,COC(=O)C(C)Oc1ccc(Oc2ncc(C(F)(F)F)cc2Cl)cc1 (stereo not given),inactive
13,O=Cc1ccccc1C=O,21.1 µM (active)
14,CC/C=C\C/C=C\C/C=C\CCCCCCCC(=O)O,inactive
15,C[N+](C)(C)CCO,inactive
16,Cc1ccc(C)c(O)c1,inactive
17,C1CN(SSN2CCOCC2)CCO1,inactive
18,C/C=C/C(=O)N(CC)c1ccccc1C,inactive
19,O=[Se](O)O,0.687 µM (active)
20,O=C1CCc2ccccc2O1,inactive

row,SMILES,Potency
1,CCC(=O)O[C@H]1[C@H](O[C@@H]2[C@@H](C)[C@H](O[C@H]3C[C@@](C)(OC)[C@@H](O)[C@H](C)O3)[C@@H](C)C(=O)O[C@H](CC)[C@@](C)(O)[C@H](O)[C@@H](C)C(=O)[C@H](C)C[C@@]2(C)O)O[C@H](C)C[C@@H]1N(C)C,inactive
2,O=C(O)CCCC(=O)O,inactive
3,O=C(O)c1ccc(O)cc1,inactive
4,c1ccc2cc3ccccc3cc2c1,inactive
5,CCCCCCCCCCCCO,inactive
6,O=C(O)COCCN1CCN(C(c2ccccc2)c2ccc(Cl)cc2)CC1 (stereo not given),inactive
7,Cc1ccc(C(C)(C)C)cc1,inactive
8,Cc1ccc(C(C)(C)C)c(O)c1,inactive
9,CC(C)[N+](C)(CCOC(=O)C1c2ccccc2Oc2ccccc21)C(C)C,inactive
10,OC[C@H]1O[C@@H]2O[C@H]3[C@H](O)[C@@H](O)[C@@H](O[C@H]4[C@H](O)[C@@H](O)[C@@H](O[C@H]5[C@H](O)[C@@H](O)[C@@H](O[C@H]6[C@H](O)[C@@H](O)[C@@H](O[C@H]7[C@H](O)[C@@H](O)[C@@H](O[C@H]1[C@H](O)[C@H]2O)O[C@@H]7CO)O[C@@H]6CO)O[C@@H]5CO)O[C@@H]4CO)O[C@@H]3CO,inactive
11,CN1CCOCC1,inactive
12,NC[C@H](O)c1ccc(O)c(O)c1,inactive
13,Oc1c(Cl)ccc(Cl)c1Cl,inactive
14,CN(C)CCCN1c2ccccc2Sc2ccc(Cl)cc21,inactive
15,IC(I)I,inactive
16,C=CC(C)(O)CCC=C(C)C (stereo not given),inactive
17,c1ccc2ncccc2c1,inactive
18,Nc1cc(Cl)c(N)c(Cl)c1,inactive
19,C=CCCCCCCCCCC,inactive
20,CCCOCCO,inactive
